Data on 17 compounds can be found in PubChem BioAssay (NCATS).

The nature of assay [1]: qHTS of pediatric cancer cell lines to identify multiple opportunities for drug repurposing: Primary screen for TC32 cells (AID 1347089). Also: nearly all actives have a fitted effect of over 60% in size. The method in brief: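 Measured quantity: luminescence from CellTiter-Glo, reflecting metabolically active TC32 cells following 48 h of compound. Curves came straight from multi-point titrations, with 8 or 11 points in primary and 11 in confirmatory screening.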

The nature of assay [2]: qHTS of pediatric cancer cell lines to identify multiple opportunities for drug repurposing: Primary screen for SJ-GBM2 cells (AID 1347091). Also: potency is read from the fitted curve at half-maximal effect. In short, it runs like this:
(§1)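 Viability measured as metabolically active cells via CellTiter-Glo luminescence following 48 hours of compound exposure, 11-point dilutions in confirmatory testing. 500-1,000 cells/well plated 5 hours before dosing; controls were DMSO and 2.3 µM bortezomib.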
A general note: qHTS replaces the single test concentration by a dilution series.

The nature of assay [3]: qHTS of pediatric cancer cell lines to identify multiple opportunities for drug repurposing: Primary screen for A673 cells (AID 1347092). Also: nearly all actives have a fitted effect of over 45% in size. Also: potency is read from the fitted curve at half-maximal effect. The method in brief: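 Cells are plated, rested 5 h, dosed by pintool, incubated 48 h, then lysed with CellTiter-Glo and read by luminescence. DMSO is the neutral control; bortezomib at 2.3 uM final is the positive control.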
Assay [4] can be described thus: qHTS of pediatric cancer cell lines to identify multiple opportunities for drug repurposing: Primary screen for SK-N-MC cells (AID 1347093). Also: potency is read from the fitted curve at half-maximal effect. The method in brief: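 Metabolically active cells were quantified by ATP-dependent luminescence (CellTiter-Glo, 15 min at room temperature) following 48 h treatment. Cells had been plated at 500-1,000 per well and settled for 5 h beforehand.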

Assay [5] can be described thus: qHTS of pediatric cancer cell lines to identify multiple opportunities for drug repurposing: Primary screen for DAOY cells (AID 1347090). Also: nearly all actives have a fitted effect of over 55% in size. Also: potency is read from the fitted curve at half-maximal effect. The method in brief:
as §1

Molecules are shown by their SMILES. Results filed as inconclusive are left out. Calls of active or inactive are those of the source. Calls follow the shape of the dose curve; as a rule, active = well fitted curve in the direction sought with a large enough effect; inconclusive = small, poorly fitted or top-dose-only effect, or another doubt; inactive = no such curve, though single readings can be large; an effect the other way counts as inactive or inconclusive.

For `COc1cc(Nc2ncc(F)c(Nc3ccc4c(n3)NC(=O)C(C)(C)O4)n2)cc(OC)c1OC`, in assay [1], the Potency result was “inactive”. Besides, the Potency in assay [2] was 3.72 µM (active); in assay [3] it was 14.8 µM (active); in assay [4] it was 0.418 µM (active).
Consider `Cc1cccc(Nc2nc(-c3ccncc3)cs2)c1`, for which the Potency entry in assay [1] and in assay [4] was “inactive” each time. In addition, in assay [2], the Potency is 16.6 µM (active).
Turning to `CNC(=O)c1ccccc1Sc1ccc2c(C=Cc3ccccn3)n[nH]c2c1`, the figures for the Potency in assay [2] and in assay [4] were 2.96 µM (active) and 3.32 µM (active), respectively.
For `CC(=O)O[C@]1(C(C)=O)CC[C@@H]2[C@@H]3C[C@H](C)C4=CC(=O)CC[C@]4(C)[C@H]3CC[C@@]21C`, the Potency result in assay [1] and in assay [2] was “inactive” in each case. Besides, the Potency in assay [3] and in assay [4] was 18.7 µM (active) each time.
Regarding `COc1ccc(Cc2ccc(NC(N)=O)cc2)cc1-c1cccc(Cl)c1`, the Potency entry in assay [1] was “inactive”. The Potency in assay [4] was 18.7 µM (active).
For the compound `Cc1nc(N)sc1-c1ccnc(Nc2ccc(N3CCOCC3)cc2)n1`, the Potency in assay [5] was 18.7 µM (active); in assay [2], 2.35 µM (active); in assay [3] it was 9.35 µM (active); in assay [4] it was 1.05 µM (active).
For `CC[C@]1(O)C[C@@H]2CN(CCc3c([nH]c4ccccc34)[C@@](C(=O)OC)(c3cc4c(cc3OC)N(C=O)[C@@H]3C45CCN4CC=C[C@](CC)([C@H]45)[C@@H](OC(C)=O)[C@]3(O)C(=O)OC)C2)C1` (some centres undefined), the Potency entry in assay [1] was “inactive”. Besides, the Potency in assay [3] was 11.8 µM (active); in assay [4], 20.9 µM (active).
For the compound `O=C(NCc1ccncc1)C12C[C@H]3C[C@@H](C1)CC(c1ccc(Cl)cc1)(C3)C2`, the Potency entry in assay [1] is “inactive”. The Potency in assay [2] is 20.9 µM (active); in assay [4], 0.526 µM (active).
Consider `O=c1cc(CN2CCOCC2)occ1OCCCCCSc1ccnc2cc(C(F)(F)F)ccc12`, for which the Potency result in assay [1] was “inactive”. Further, the Potency is 1.32 µM (active) in assay [2], 14.8 µM (active) in assay [3] and 1.32 µM (active) in assay [4].
Regarding `COc1cc(N2CCC(N3CCN(C)CC3)CC2)ccc1Nc1ncnc(Nc2ccccc2S(=O)(=O)C(C)C)n1`, the Potency entry in assay [5] is “inactive”. Also, the Potency in assay [3] was 9.35 µM (active).
Consider `CN(C)Cc1ccc(-c2nc3cccc4c3n2CCNC4=O)cc1`, for which the Potency in assay [3] and in assay [4] was 11.8 µM (active) in each case.
In the case of `CCS(=O)(=O)N1CC(CC#N)(n2cc(-c3ncnc4[nH]ccc34)cn2)C1`, the Potency entry in assay [1] is “inactive”. Further, the Potency in assay [3] was 14.8 µM (active).
As for `O=C(NCc1ccccc1)c1csc(Nc2ccncn2)n1`, the Potency entry in assay [1] is “inactive”. Also, the Potency in assay [3] was 23.5 µM (active); in assay [4] it was 20.9 µM (active).
Take `C[C@H](NC(=O)c1sccc1OCc1ccc(Cl)cc1)c1ccccc1`: the Potency result in assay [1] and in assay [2] was “inactive” throughout. For the same compound, the values for the Potency in assay [3] and in assay [4] were 23.5 µM (active) and 13.2 µM (active), respectively.
Consider `Nc1ncnc2c1nc(Cl)n2[C@@H]1O[C@H](CO)[C@@H](O)[C@@H]1O`, for which the results for the Potency in assay [2] and in assay [4] were 11.8 µM (active) and 26.4 µM (active), respectively.
Turning to `O=c1cc(-c2cccc3c2Sc2ccccc2S3)oc(N2CCOCC2)c1`, the Potency result in assay [1] and in assay [2] was “inactive” throughout. The Potency in assay [4] was 18.7 µM (active).
Turning to `CO[C@H]1C[C@@H]2CC[C@@H](C)[C@@](O)(O2)C(=O)C(=O)N2CCCC[C@@H]2C(=O)O[C@H]([C@@H](C)C[C@@H]2CC[C@H](O)[C@H](OC)C2)CC(=O)[C@H](C)C=C(C)[C@@H](O)[C@@H](OC)C(=O)[C@H](C)C[C@H](C)C=CC=CC=C1C`, the Potency entry in assay [1] and in assay [3] was “inactive” throughout.
